Where a name gives a salt, the structure may show the parent alone. Read-outs that look alike come from different tables or passages of the source. About 60 (2%) of roughly 3,300 compounds showed an effect of 50% or more. The entries come from a sample that favours strong results as a whole.

The test system of this assay is HCoV-OC43. Set-up: species or system RD; HTS, protection from HCoV-OC43 induced cell death, luminescent cell viability (CellCounting-Lite 2.0), inhibition rate. Particulars: 24 h post infection, 1 h compound pre-incubation, 10 µM, inhibitor.

Turning to `CC(=O)O[C@H]1C[C@@]2(C)[C@@H](C[C@@H](O)[C@H]3[C@@]4(C)CC[C@@H](O)[C@@H](C)[C@@H]4CC[C@@]32C)/C1=C(\CCC=C(C)C)C(=O)O` [Fusidic acid (sodium salt)], the “OC43 Inhibition rate” value was determined as 1.2%.
Same read-out and setting: in the case of `CC1(C)[C@H](OC(=O)c2ccccc2)CC[C@]2(C)C3=CC[C@@]4(C)[C@@H]5C[C@](C)(COC(=O)c6ccccc6)CC[C@]5(C)CC[C@]4(C)C3=CC[C@@H]12` [3,29-O-Dibenzoyloxykarounidiol] it was -4.4%; in that of `CC1(C)CCC[C@]2(C)[C@H]3CCO[C@]3(C)CC[C@@H]12` [Ambroxide], -0.5%; in that of `CC(C)=CCc1cc(-c2coc3cc(O)ccc3c2=O)ccc1O` [Neobavaisoflavone], 18.1%.
As to `O=c1cc(-c2ccc(O)cc2)oc2c([C@@H]3O[C@H](CO)[C@@H](O)[C@H](O)[C@H]3O)c(O)c([C@@H]3OC[C@@H](O)[C@H](O)[C@H]3O)c(O)c12` [Vicenin-1], the “OC43 Inhibition rate” value is -1.7%.
Same read-out and setting: next, `C=C1C(=O)O[C@H]2C[C@@H](C)[C@@H]3CCC(=O)[C@@]3(C)[C@@H](OC(C)=O)[C@H]12` [Ergolide]: 10.6%; `CC(C)=CCc1c(-c2ccc(O)cc2O)oc2c3c(cc(O)c2c1=O)OC(C)(C)C=C3` [Morusin]: 5.8%.
For `CCC/C=C1\OC(=O)C2=C1CC[C@H](O)[C@H]2O` [Senkyunolide I], the “OC43 Inhibition rate” value is listed as -0.4%.
In the case of `COc1cc([C@H]2Oc3cc([C@H]4Oc5cc(O)cc(O)c5C(=O)[C@@H]4O)ccc3O[C@@H]2CO)ccc1O` [Silibinin], the “OC43 Inhibition rate” value (OC43 Inhibition rate, 24 h) is 1.4%.
Regarding `COc1ccc([C@H]2OC[C@H]3[C@@H]2CO[C@@H]3c2ccc(OC)c(OC)c2)cc1OC` [Pinoresinol dimethyl ether], the “OC43 Inhibition rate” value (OC43 Inhibition rate, 24 h) was determined as 1.1%.
For `CC(C)=CCC[C@](C)(O)[C@@H]1CC=C(C)CC1` [Levomenol], the “OC43 Inhibition rate” value (OC43 Inhibition rate, 24 h) is reported as -0.7%.
On to `Nc1ncnc2c1ncn2[C@H]1C[C@H](O)[C@@H](CO)O1` [2'-Deoxyadenosine monohydrate], for which the “OC43 Inhibition rate” value (OC43 Inhibition rate, 24 h) is given as -2.3%.
As for `O=c1c(-c2ccc(O)cc2)coc2cc(O)cc(O)c12` [Genistein], the “OC43 Inhibition rate” value amounted to 6.8%.
On the same count and under the same terms, in the case of `Oc1cc(O)cc(/C=C/c2c(O)cccc2O)c1` [Gnetol] it was -1%.
Turning to `C[C@]12CC[C@@H](O)C[C@H]1CC[C@@H]1[C@@H]2[C@@H](O)C[C@@]2(C)[C@H]1CC[C@]2(O)C(=O)CO` [Tetrahydrocortisol], the “OC43 Inhibition rate” value is recorded as -0.2%.
For `CCCCC1OC(=O)C2=CCCCC21` (stereo not drawn) [Sedanolide], the “OC43 Inhibition rate” value is listed as -0.1%.
The same measure, in the same setting: next, `Cn1cc(C(=O)O)ccc1=O` [1-Methyl-6-oxo-1,6-dihydropyridine-3-carboxylic acid]: 0.2%; `O=C(CCc1ccc(O)c(O)c1)NCCCNCCCCNCCCNC(=O)CCc1ccc(O)c(O)c1` [Kukoamine A]: 2.2%; `COc1ccc(-c2oc3c(CC=C(C)C)c(O)cc(O)c3c(=O)c2O[C@@H]2O[C@@H](C)[C@H](O)[C@@H](O)[C@H]2O)cc1` [Baohuoside I]: 70.2%.
On the same count and under the same terms, in the case of `CCCCCCCCCC(O)CC(=O)O` (centres unmarked) [3-Hydroxydodecanoic acid] it was -3.9%.
Regarding `O=C(O)c1ccc(=O)oc1` [Coumalic acid], the “OC43 Inhibition rate” value was 10.5%.
Still for that read-out and setting: in the case of `C=C1C[C@@]23CC[C@H]4[C@@](C)(CCC[C@@]4(C)C(=O)O[C@@H]4O[C@H](CO)[C@@H](O)[C@H](O)[C@H]4O[C@@H]4O[C@H](CO)[C@@H](O)[C@H](O)[C@H]4O)[C@@H]2CC[C@]1(O[C@@H]1O[C@H](CO)[C@@H](O)[C@H](O[C@@H]2O[C@H](CO)[C@@H](O)[C@H](O)[C@H]2O)[C@H]1O[C@@H]1O[C@H](CO)[C@@H](O)[C@H](O)[C@H]1O)C3` [Rebaudioside D] it was 1.1%; in that of `CCC/C=C1\OC(=O)C2=C1CC[C@H]1[C@H]3C=C4C(=O)O/C(=C\CCC)[C@@]4(CC3)[C@@H]21` [Levistolide A], 77.4%.
On the same count and under the same terms, in the case of `O=S(=O)(O)CCO` [Isethionic acid sodium salt] it was -0.5%; in that of `O=C(O)[C@H](O)[C@H](O)[C@@H](O)[C@H](O)[C@H](O)CO` [NSC 42196], 3.4%.
With `N[C@H](C(=O)O)[C@@H]1CC(Cl)=NO1` [Acivicin (hydrochloride)], the “OC43 Inhibition rate” value is 61.6%.
On the same count and under the same terms, in the case of `COC(=O)C1=CO[C@@H](O[C@@H]2O[C@H](CO)[C@@H](O)[C@H](O)[C@H]2O)[C@@H]2[C@@]3(C)O[C@H]3[C@@H](O)[C@]12O` [Sesamoside] it was -1.2%; in that of `COc1nccc(N)n1` [2-O-Methylcytosine], 0.2%.
On the same count and under the same terms, in the case of `C=C[C@H]1CN2CC[C@@]3(C(=O)Nc4ccccc43)[C@@H]2C[C@@H]1/C(=C\OC)C(=O)OC` [Isocorynoxeine] it was -0.3%; in that of `CCC/C=C\C=C\CCCCCCCCCO` [Bombykol], 1.1%; in that of `O=C(c1ccccc1)c1ccccc1` [Benzophenone], -0.1%.
On the same count and under the same terms, next, `COc1ccc(-c2oc3c(CC=C(C)C)c(O)cc(O)c3c(=O)c2O[C@@H]2O[C@@H](C)[C@H](O)[C@@H](O)[C@H]2O[C@@H]2O[C@@H](C)[C@H](O)[C@@H](O)[C@H]2O)cc1` [2''-O-Rhamnosylicariside II]: 0.3%.
Consider `C[C@@H]1[C@H](O)[C@@H](C)/C=C/C=C/C=C/C=C/C=C/C=C/C=C/[C@H](O[C@@H]2O[C@H](C)[C@@H](O)[C@H](N)[C@@H]2O)C[C@@H]2O[C@](O)(C[C@@H](O)C[C@@H](O)[C@H](O)CC[C@@H](O)C[C@@H](O)CC(=O)O[C@H]1C)C[C@H](O)[C@H]2C(=O)O` [amphotericin B], for which the “OC43 Inhibition rate” value turned out to be 103.7%.
With `O=C(CC(=O)c1ccccc1)c1ccccc1` [DBM, dibenzoylmethane], the “OC43 Inhibition rate” value was found to be 102.9%.
The same measure, in the same setting: next, `CC1=CC(=O)C(C(C)C)CC1` (centres unmarked) [Piperitone]: -0.8%; `CCC/C=C1\OC(=O)C2=C1CC[C@@H](O)[C@H]2O` [Senkyunolide H]: -0.5%.
As to `COc1ccc(-c2oc3c(CC=C(C)C)c(O)cc(O)c3c(=O)c2O)cc1` [Icaritin], the “OC43 Inhibition rate” value is listed as 0.1%.
As to `CC(=O)NCCCC[C@H](N)C(=O)O` [Nepsilon-Acetyl-L-lysine], the “OC43 Inhibition rate” value turned out to be -0.2%.

The values are drawn from article PMC12431657, “Discovery and mechanistic insights of dibenzoylmethane as a broad spectrum inhibitor of coronavirus” (PLOS Pathogens, 2025).
